From ChEMBL document CHEMBL1157539, “Thousands of chemical starting points for antimalarial lead identification” (Nature, 2010)
Values joined by “and” are separate entries in the source; they are usually repeats but may differ in a detail not shown here. Identical values can stand only once.

Each compound was assayed on HepG2 (assay: GSK_TCMDC: Percent inhibition of human HepG2 cell line. Test compounds present at 10uM.).
Assay type: functional

Compound	Inhibition
COc1cccc(CN2CCC(CCOC(c3ccccc3)c3ccc(Cl)cc3)CC2)c1O (stereo not drawn)	22%
O=C(/C=C/c1ccc(Cl)c(Cl)c1)NC1CCC(N2CCC(c3c[nH]c4ccc(O)cc34)CC2)CC1 (stereo not drawn)	10%
COc1cc(NC(=O)c2nn(CCCN3CCC4(CC3)C(=O)NCN4c3ccccc3)cc2-c2ccc(Cl)c(Cl)c2)cc(OC)c1OC	0%
CCCCCCC(C)(C)c1cc(O)c2c(c1)OC(C)(C)c1ccncc1-2.Cl	4%
CC[C@H]1CN2CC[C@@H]1C[C@H]2[C@H](O)c1cc(N2CCOCC2)nc2ccc(OC)cc12	10%
O=C(/C=C/c1ccc(Cl)c(Cl)c1)N1CCC(CN2CCC(c3c(-c4ccc(F)cc4)[nH]c4ccccc34)CC2)CC1	19%
CC(C)/C(=C(/F)CN1C(=O)C(NC(=O)c2cc3ccccc3[nH]2)C(=O)N(c2ccccc2)c2ccccc21)c1ccccc1 (stereo not drawn)	7%
COc1ccc(C[C@H]2NC[C@H](O)[C@H]2OC(C)=O)cc1 [ANISOMYCIN]	39%
Cc1c(C)c2c(c(C)c1O)CC[C@](C)(C(=O)N1CCC(CN3CCC(c4c[nH]c5ccccc45)CC3)CC1)O2	29%
CC(C)N(C)C(=O)n1cnc(S(=O)(=O)C2CC3CCC2C3)n1.Cl (stereo not drawn)	26%
CC(=O)Nc1ccc(CN2CCC(N(C)c3ccc(NC(=O)c4cccc(C)c4)cc3)CC2)cc1.O=C(O)C(F)(F)F	0%
O=C(Nc1ccccc1Cl)NC1CCC(CN2CCC(c3c[nH]c4ccccc34)CC2)CC1 (stereo not drawn)	32% and 37%
O.Oc1cccc(C2CCCN(CCc3c[nH]c4ccccc34)C2)c1 (stereo not drawn)	0%
CC(Cc1ccc(OCCCCOc2ccccc2)cc1)NCCC1CCCN1C (stereo not drawn)	100%
COc1cccc(C2(C)CCN(CCCCNC(=O)c3ccc(NC(=O)c4ccc(Cl)cc4)cc3)CC2)c1.Cl	19%
Cc1ccc(CC(C)NC[C@H](O)c2cccc(Cl)c2)cc1.Cl (stereo partly drawn)	15%
CCOC(C(=O)OCC1CCCN1C(C)C)(c1ccccc1)c1ccccc1 (stereo not drawn)	0%
O=C(/C=C/c1cccc2ccccc12)NC1CCC(CN2CCC(c3c[nH]c4ccccc34)CC2)CC1 (stereo not drawn)	45% and 53%
O=C1NCN(c2ccc(O)cc2)C12CCN(CCCC(c1ccc(F)cc1)c1ccc(F)cc1)CC2	20%

Compound	Inhibition
CC(C)(C)c1cc(/C=C/C(=O)NC2CCC(CN3CCC(c4c[nH]c5ccccc45)CC3)CC2)cc(C(C)(C)C)c1O (stereo not drawn)	98% and 99%
COC(=O)c1ccc(CC(C)NCC(O)c2cccc(Oc3cccc(C(F)(F)F)c3)c2)cc1.Cl (stereo not drawn)	19%
O=C(/C=C/c1cc(F)c(F)cc1F)N1CCC(CN2CCC(c3c[nH]c4ccccc34)CC2)CC1	26%
COc1ccc2[nH]cc(C3=CCN(CC4CC4C(=O)c4ccccc4)CC3)c2n1 (stereo not drawn)	22%
O=C(/C=C/c1cc(C(F)(F)F)ccc1F)NC1CCC(CN2CCC(c3c[nH]c4ccccc34)CC2)CC1 (stereo not drawn)	5%
Cc1[nH]c2ccc([N+](=O)[O-])cc2c1C1=CCN(C)CC1	6%
Cc1[nH]c2ccccc2c1C1CCN(CC2CCC(NC(=O)/C=C/c3ccc(Cl)c(Cl)c3)CC2)CC1 (stereo not drawn)	15%
CN(c1cc(NC(=O)c2ccc(F)cc2)ccn1)C1CCN(Cc2ccc(C#N)cc2)CC1.O=C(O)C(F)(F)F	13%
CC(Cc1ccc(C2=CCNCC2)cc1)NCC(O)c1cccc(C(F)(F)F)c1.Cl (stereo not drawn)	27%
CC[C@H]1CN2CC[C@@H]1C[C@H]2[C@H](O)c1cc(N2CCC(N3CCCCC3)CC2)nc2ccc(OC)cc12	0%
O=C(NC1CCC(CN2CCC(c3c[nH]c4ccccc34)CC2)CC1)[C@H]1Cc2ccccc2CN1 (stereo partly drawn)	29%
NC(=O)CN1CC=C(c2c[nH]c3ccc(Br)cc23)CC1	30%
Cc1cccc(C(=O)Nc2ccnc(N(C)C3CCN(CC(C)C)CC3)c2)c1.O=C(O)C(F)(F)F	10%
C[C@@H](CC1CCCCC1)NCc1ccccc1O	9%
CN(c1cc(NC(=O)c2ccc(F)cc2)ccn1)C1CCN(Cc2cccc(C#N)c2)CC1.O=C(O)C(F)(F)F	73%
CC1(CCCCN2CC=C(c3c[nH]c4ccccc34)CC2)C(=O)Nc2ccccc21 (stereo not drawn)	3%
O=C(/C=C/c1c(Cl)cccc1Cl)NC1CCC(CN2C3CCC2CC(c2c[nH]c4ccccc24)C3)CC1 (stereo not drawn)	40%
O=C(CCC(=O)c1ccc2c3c(cccc13)CC2)NC1CCC(CN2CCC(c3c[nH]c4ccccc34)CC2)CC1 (stereo not drawn)	34%
Cc1cccc2c(C3CCN(CC4CCC(NC(=O)/C=C/c5ccc(Cl)c(Cl)c5)CC4)CC3)c[nH]c12 (stereo not drawn)	97%
